We go through 2 molecules from PubChem BioAssay (NCATS).

The nature of assay [1]: AP1 Signaling Pathway (AID 357; active means well fitted curve in either direction with a large enough effect, not every such curve was filed as active;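 further: ME-180 reporter cells stimulated with EGF at its EC50 level; on the % scale 0 is the no-effect control and ±100 the full control effect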). Particulars: ME-180 AP-1-bla reporter, EGF-induced, beta-lactamase ratio, 5 h. A digest of the protocol:
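First, ME-180 AP-1-bla cells were cultured overnight at 37 °C in low-serum Opti-MEM. Next, titrated compounds with EC50 EGF were incubated 5 hours. Finally, CCF4 was added for 2.5 hours and the 460/530 nm ratio recorded.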

Assay [2] in a line: NFAT Signaling Pathway (AID 444; active means well fitted curve in either direction with a large enough effect, not every such curve was filed as active;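 further: carbachol stimulus at about its EC50 of 1 µM final; on the % scale 0 is the no-effect control and ±100 the full control effect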). The settings on record: Jurkat NFAT-bla M1, carbachol, beta-lactamase ratio, 5 h. The essentials:
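Jurkat cells carrying an NFAT-driven β-lactamase reporter and co-transfected muscarinic M1 receptor were treated with compound plus carbachol (1 uM final, an EC50 level) for 5 h at 37 °C. CCF4 loading followed for 1 h at RT; 460/530 nm ratio gave %activity.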

Assay [3] is described as follows: Stat Signaling Pathway (AID 446; active means well fitted curve in either direction with a large enough effect, not every such curve was filed as active;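 further: ME-180 cervical cancer cells given 40 pM IL-6 alongside compound; SIE-controlled beta-lactamase reporter measured as 460/530 nm FRET emission ratio; on the % scale 0 is the no-effect control and ±100 the full control effect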). Particulars: ME-180 (cervical carcinoma) SIE beta-lactamase reporter, IL-6 stimulated, 5 h. The essentials: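 FRET read-out (405 nm excitation, 460/530 nm emission) of a beta-lactamase reporter under a STAT-inducible element in ME-180 cervical carcinoma cells. Cells with compound receive 40 pM IL-6 for 5 h. Values are normalised to AC90 stimulation and AC90 JAK-inhibitor controls.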

Assay [4] deals with Glucocorticoid receptor (Homo sapiens) (UniProt P04150). Nature of the assay: GR-GFP Redistribution (AID 450;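 active means compounds whose dose series gives a full or clear partial fitted curve of increased nuclear translocation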; further: potency means the concentration at half of the fitted maximal effect). Particulars: U2OS GR-GFP nuclear translocation, laser cytometry, 2 h.
For assay [5] the target is unchanged. Nature of the assay: GR-EFC Redistribution (AID 451; calls by dose curve; further: potency means the concentration at half of the fitted maximal effect). Particulars: CHO-K1 GR-EFC translocation, beta-gal luminescence, 2 h. A digest of the protocol: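 CHO-K1 cells stably expressing nuclear-localized β-gal enzyme acceptor and GR fused C-terminally to the enzyme donor fragment; ligand-driven nuclear translocation restores β-gal by complementation. Compounds titrated up to 46 uM final, 2 h at 37 °C; luminescence read.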

The target of assay [6] is Mitogen-activated protein kinase 10 (Mus musculus) (UniProt Q61831). Briefly: JNK3 AlphaScreen Assay (AID 530; active means well fitted curve in either direction with a large enough effect, not every such curve was filed as active;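 further: kinase came from lysate of stimulated human HepG2 cells; signal reports phosphorylation of biotinylated GST-cJun 1-79 at Ser73 with 10 µM ATP; on the % scale 0 is the no-effect control and ±100 the full control effect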). Particulars: JNK3 lysate, c-Jun phosphorylation; series mostly up to 57.1 µM. A digest of the protocol:
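Phosphorylation of biotinylated GST-cJun(1-79) at Ser73 is measured by AlphaScreen proximity luminescence. Enzyme is JNK3 in HepG2 lysates activated with interleukin-1beta and tumor necrosis factor alpha; ATP is 10 uM final.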
A general note: In Alpha technology, singlet oxygen from a donor bead excites a nearby acceptor bead.

In assay [7] the target is 3',5'-cyclic-AMP phosphodiesterase 4B (Homo sapiens) (UniProt Q07343). Briefly: qHTS Assay for Inhibitors of PDE-IV (AID 607; active means well fitted activation curve with a large enough effect in the main read-out, with a control signal flat, not every such curve was filed as active; further: % of control where 0% means no effect). Particulars: HEK293 ACTOne CNG channel cells, membrane potential fluorescence; series mostly up to 22.9 µM. A digest of the protocol: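 Cell-based read-out of cAMP via a modified cyclic nucleotide-gated channel and membrane potential dye (535/590 nm) in HEK293 cells expressing PDE4 endogenously. Compounds tested up to 22.9 uM final; 100 uM RO 20-1724 reference.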

In assay [8] the target is Guanine nucleotide-binding protein G(i) subunit alpha-1 (Homo sapiens) (UniProt P63096). Nature of the assay: qHTS Assay for Inhibitors of RGS12 GoLoco Motif Activity (Green Fluorophore) (AID 879).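 Further: 0% = labeled peptide with Gαi1 and full inhibition = labeled peptide alone without protein; negative values mean loss of peptide binding seen as reduced polarization.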 The settings on record: Galphai1/FITC-RGS12 GoLoco peptide, fluorescence polarization; series mostly up to 57.1 µM. The essentials:
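A drop in FITC polarization marked displacement of the FITC-tagged RGS12 GoLoco peptide (10 nM) from Gαi1 (50 nM). Compounds were incubated 10 min at room temperature in Tris pH 7.5 buffer containing 150 mM NaCl, 0.1 mM GDP and 0.05% NP40; unlabeled peptide titration served as control.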
A general note: qHTS replaces the single test concentration by a dilution series.

In assay [9] the target is Pyruvate kinase (Leishmania mexicana) (UniProt Q27686). Briefly: qHTS Validation Assay for Inhibitors of Leishmania Mexicana Pyruvate Kinase (AID 945).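 Further: 0% = DMSO only neutral control wells.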 Particulars: purified L. mexicana pyruvate kinase, enzyme activity, E451W mutant enzyme; series mostly up to 57.5 µM. A digest of the protocol:
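Luminescent ATP detection (PKLight) after a 1 h room-temperature reaction of 0.2 nM LmPYK E451W mutant with 0.5 mM PEP and 0.1 mM ADP at pH 7.2. Activity is normalized to DMSO-only control wells.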

Assay [10] has as its target Pyruvate kinase PKM (Homo sapiens) (UniProt P14618). Briefly: qHTS Assay for Activators of Human Muscle Pyruvate Kinase (AID 954; active means well fitted curve in the direction sought with a large enough effect, not every such curve was filed as active;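 further: 0% = uninhibited enzyme and -100% = no enzyme or full thiadiazolimine inhibition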). Particulars: purified human muscle pyruvate kinase, luciferase-coupled luminescence, 1 h; series mostly up to 57.5 µM. The essentials:
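ATP production by PKM2 detected via luciferase luminescence after 1 h room-temperature reaction (0.1 nM enzyme, PEP at Km 0.5 mM, ADP 0.1 mM, pH 7.2 imidazole buffer). Inhibition scaled to no-enzyme control; activation referenced to 0.3 nM enzyme wells.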

Assay [11] addresses alpha-glucosidase (Oryza sativa, rice) (UniProt Q653V4). Nature of the assay: Counterscreen for Glucocerebrosidase Inhibitors: qHTS Assay for Rice alpha-Glucosidase at pH 5.0 (AID 997).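 Further: 0% = full activity with enzyme and -100% = basal without enzyme.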 The settings on record: rice alpha-glucosidase enzyme activity; series mostly up to 76.9 µM. A digest of the protocol: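 Endpoint fluorogenic assay at pH 5.0: compounds (0.7 nM to 77 uM) titrated against 4 nM rice enzyme and 400 uM 4-MU-alpha-glucoside for 20 min at room temperature; NaOH/glycine stop, read ex 365/em 440 nm, Hill-fitted AC50.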

Assay [12] is described as follows: qHTS Assay for Lipid Storage Modulators (AID 1519; calls by dose curve). Particulars: Drosophila S3 cells, BODIPY lipid droplet/cell ratio, laser cytometry, cells loaded with oleic acid; for activity change, negative = inhibition: at 25.7 µM (top of the series). The essentials: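 Cells seeded at 5,000 per well were treated with compounds over a concentration series and loaded with oleic acid (400 uM, as added). Lipid droplet fluorescence (488 nm excitation, 500-530 nm channel) was read by laser-scanning cytometry and normalized to 20 uM Triacsin C.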

Assay [13] addresses ATP-dependent 6-phosphofructokinase (Trypanosoma brucei brucei) (UniProt O15648). Briefly: qHTS Assay to Find Inhibitors of T. brucei phosphofructokinase: hit validation (AID 492961). Particulars: T. brucei PFK, ADP-Glo luminescence; series mostly up to 24.3 µM. A digest of the protocol:
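Reaction: 0.1 M triethanolamine pH 8.0, 5 mM MgCl2, F6P 0.5 mM, ATP 0.1 mM, PFK 1.25 nM, 45 min RT. Read-out: ADP-Glo luminescence. Analysis: concentration-response fits, classed by r2 and efficacy.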

For assay [14], the target named is Ubiquitin carboxyl-terminal hydrolase 1 (Homo sapiens) (UniProt O94782). Nature of the assay: Inhibitors of USP1/UAF1: Pilot qHTS (AID 504865).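 Further: rhodamine fluorescence freed from ubiquitin-rhodamine substrate followed over time; top concentration of the series differs between compounds; on the % scale 0 is the no-effect control and ±100 the full control effect; nearly all actives have a fitted effect of over 35% in size.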 Particulars: purified USP1/UAF1, Ub-rhodamine cleavage fluorescence; series mostly up to 54.9 µM. A digest of the protocol:
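1nM USP1/UAF1 + cpd, 15 min RT; start w/ Ub-Rho 150nM final; kinetic FL 480/540 nm, 6 reads q60 s. Buffer 50mM HEPES pH 7.8, 0.5mM EDTA, 1mM TCEP, 0.01% Tween-20, 0.1 mg/ml BSA.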

For assay [15], the target named is Luciferin 4-monooxygenase (Photinus pyralis) (UniProt P08659). Nature of the assay: Biochemical firefly luciferase enzyme assay for NPC (AID 624030).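 Further: purified P. pyralis luciferase at 10 nM with luciferin and ATP substrate; 0% = DMSO and -100% = full luciferase inhibition by PTC124 control; nearly all actives have a fitted effect of over 70% in size.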 Particulars: purified P. pyralis luciferase, luminescence, 5 min; series mostly up to 58.6 µM. A digest of the protocol:
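Counter-screen for direct inhibition of the luciferase enzyme by approved-drug library compounds, run at 10 nM enzyme in 50 mM Tris acetate (final). Luminescence was read within 5 min of enzyme-buffer addition and normalized to PTC124 versus DMSO (0%).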

A short description of assay [16]: qHTS profiling for inhibitors of Plasmodium falciparum proliferation (AID 504749).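 Further: 0% = DMSO vehicle and full inhibition = artemisinin control; nearly all actives have a fitted effect of over 60% in size.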 Particulars: P. falciparum in erythrocytes, SYBR Green DNA, 72 h, at 28.7 µM (top of the series). A digest of the protocol: (§1)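 Quantitative HTS: compounds pinned into medium, infected erythrocytes added (0.3% parasitemia, 2.5% hematocrit), 72 h culture at 37 C under 5% CO2. Saponin/Triton lysis with SYBR Green I, overnight RT, then fluorescence read.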

The test system of assay [17] is AS120. The description is as above. Particulars: P. falciparum in erythrocytes, SYBR Green DNA, 72 h; series mostly up to 28.7 µM. A digest of the protocol: as §1
Assay [18] deals with CP238. The description is as above. Particulars: P. falciparum in erythrocytes, SYBR Green DNA, 72 h; series mostly up to 12.8 µM. The essentials: as §1
The subject of assay [19] is FAB9. The assay is described as above. The settings on record: P. falciparum in erythrocytes, SYBR Green DNA, 72 h; series mostly up to 12.8 µM. The essentials:
as §1

The target of assay [20] is Cytochrome P450 1A2 (Homo sapiens) (UniProt P05177). Nature of the assay: p450-cyp1a2 (AID 410; calls by dose curve; further: potency means the concentration at half of the fitted maximal effect). Particulars: recombinant CYP1A2, luciferin-ME demethylation, luminescence; series mostly up to 57 µM. A digest of the protocol: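 O-Demethylation of luciferin 6' methyl ether by human CYP1A2 is monitored as luciferase luminescence. Substrate sits at Km (100uM); enzyme is 20nM. Values are scaled to 57 uM furafylline as maximal inhibition.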

Where [21] appears, read: measured here: cell count channel max response.
[22] abbreviates: measured here: lipid channel max response.

“And” between values parts separate entries of the source, which are not always exact repeats. Identical values can stand only once. Records with an inconclusive call do not appear. The source made the active and inactive calls. Unless noted, the call rests on the fitted dose curve; in most records, active means well fitted curve in the direction sought with a large enough effect; inconclusive means small, poorly fitted or top-dose-only effect, or another doubt; inactive means no such curve, though single readings can be large; an effect the other way counts as inactive or inconclusive.

Glucocorticoid receptor (Homo sapiens), sequence (P04150 whole entry, looked up, the tested form may be a part): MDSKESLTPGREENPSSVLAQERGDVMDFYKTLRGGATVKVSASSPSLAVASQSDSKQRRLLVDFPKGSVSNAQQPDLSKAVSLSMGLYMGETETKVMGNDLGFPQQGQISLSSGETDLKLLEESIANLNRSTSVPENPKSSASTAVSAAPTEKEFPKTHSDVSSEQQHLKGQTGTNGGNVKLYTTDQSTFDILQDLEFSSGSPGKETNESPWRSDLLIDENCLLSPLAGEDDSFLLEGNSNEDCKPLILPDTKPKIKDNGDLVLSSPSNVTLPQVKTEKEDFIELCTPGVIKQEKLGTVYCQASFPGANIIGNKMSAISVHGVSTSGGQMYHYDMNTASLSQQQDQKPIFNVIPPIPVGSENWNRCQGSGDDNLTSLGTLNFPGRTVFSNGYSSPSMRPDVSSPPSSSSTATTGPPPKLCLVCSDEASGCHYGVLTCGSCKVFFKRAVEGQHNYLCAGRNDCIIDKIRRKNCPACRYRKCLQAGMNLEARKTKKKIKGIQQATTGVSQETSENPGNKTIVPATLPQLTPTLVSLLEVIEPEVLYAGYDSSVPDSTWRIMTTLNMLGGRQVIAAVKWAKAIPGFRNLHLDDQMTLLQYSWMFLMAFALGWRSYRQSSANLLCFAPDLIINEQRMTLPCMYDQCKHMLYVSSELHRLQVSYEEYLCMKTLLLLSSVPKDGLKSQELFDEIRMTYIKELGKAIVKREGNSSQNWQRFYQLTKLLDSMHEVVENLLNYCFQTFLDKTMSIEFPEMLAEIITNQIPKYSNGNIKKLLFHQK
3',5'-cyclic-AMP phosphodiesterase 4B (Homo sapiens), sequence (Q07343 whole entry, looked up): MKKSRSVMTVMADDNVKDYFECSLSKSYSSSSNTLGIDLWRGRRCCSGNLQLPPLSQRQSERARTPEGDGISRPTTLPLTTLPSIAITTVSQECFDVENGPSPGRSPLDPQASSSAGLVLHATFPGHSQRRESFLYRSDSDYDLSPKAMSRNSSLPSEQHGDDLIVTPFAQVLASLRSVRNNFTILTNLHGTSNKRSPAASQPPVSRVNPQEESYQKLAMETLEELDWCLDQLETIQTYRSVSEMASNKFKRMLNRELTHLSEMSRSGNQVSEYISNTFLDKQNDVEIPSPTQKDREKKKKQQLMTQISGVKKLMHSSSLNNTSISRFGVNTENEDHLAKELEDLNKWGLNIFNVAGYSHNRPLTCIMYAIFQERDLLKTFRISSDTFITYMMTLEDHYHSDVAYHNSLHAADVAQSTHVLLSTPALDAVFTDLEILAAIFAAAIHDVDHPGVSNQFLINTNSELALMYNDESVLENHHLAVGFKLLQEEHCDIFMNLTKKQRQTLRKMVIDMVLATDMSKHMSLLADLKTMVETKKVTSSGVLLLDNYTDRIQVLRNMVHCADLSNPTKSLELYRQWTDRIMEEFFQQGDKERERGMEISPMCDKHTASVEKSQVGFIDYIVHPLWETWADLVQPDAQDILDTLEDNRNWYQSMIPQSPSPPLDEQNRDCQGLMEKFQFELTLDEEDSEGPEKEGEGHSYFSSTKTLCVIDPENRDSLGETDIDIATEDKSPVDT
Pyruvate kinase PKM (Homo sapiens), sequence (P14618 whole entry, looked up): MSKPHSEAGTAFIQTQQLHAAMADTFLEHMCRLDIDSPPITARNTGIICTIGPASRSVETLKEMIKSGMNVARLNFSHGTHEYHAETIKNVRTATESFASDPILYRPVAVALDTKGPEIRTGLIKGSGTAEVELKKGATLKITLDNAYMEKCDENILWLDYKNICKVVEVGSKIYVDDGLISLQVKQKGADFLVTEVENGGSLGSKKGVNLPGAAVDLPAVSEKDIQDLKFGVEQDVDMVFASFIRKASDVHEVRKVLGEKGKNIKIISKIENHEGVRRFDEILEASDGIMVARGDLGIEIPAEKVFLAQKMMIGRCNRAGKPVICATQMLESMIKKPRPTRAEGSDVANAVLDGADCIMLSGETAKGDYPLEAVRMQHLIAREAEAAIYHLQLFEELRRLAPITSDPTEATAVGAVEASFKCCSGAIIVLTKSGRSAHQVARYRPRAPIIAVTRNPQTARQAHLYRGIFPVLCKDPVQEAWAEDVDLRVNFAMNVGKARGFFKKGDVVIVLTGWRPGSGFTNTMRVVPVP
ATP-dependent 6-phosphofructokinase (Trypanosoma brucei brucei), sequence (O15648 whole entry, looked up): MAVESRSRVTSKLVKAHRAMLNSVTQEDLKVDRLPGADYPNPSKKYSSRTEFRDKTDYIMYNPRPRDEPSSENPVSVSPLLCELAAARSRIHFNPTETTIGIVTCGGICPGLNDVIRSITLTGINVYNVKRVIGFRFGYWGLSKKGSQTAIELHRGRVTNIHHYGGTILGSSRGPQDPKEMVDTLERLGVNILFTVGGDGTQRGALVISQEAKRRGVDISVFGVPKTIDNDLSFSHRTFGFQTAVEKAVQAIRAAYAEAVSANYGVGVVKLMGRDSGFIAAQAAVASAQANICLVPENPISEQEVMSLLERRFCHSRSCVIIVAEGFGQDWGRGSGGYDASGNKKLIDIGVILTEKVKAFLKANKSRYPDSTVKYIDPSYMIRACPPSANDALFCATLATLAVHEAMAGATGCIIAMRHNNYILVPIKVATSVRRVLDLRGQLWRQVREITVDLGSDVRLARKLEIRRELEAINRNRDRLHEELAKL
Pyruvate kinase (Leishmania mexicana), sequence (Q27686 2-499 E452W): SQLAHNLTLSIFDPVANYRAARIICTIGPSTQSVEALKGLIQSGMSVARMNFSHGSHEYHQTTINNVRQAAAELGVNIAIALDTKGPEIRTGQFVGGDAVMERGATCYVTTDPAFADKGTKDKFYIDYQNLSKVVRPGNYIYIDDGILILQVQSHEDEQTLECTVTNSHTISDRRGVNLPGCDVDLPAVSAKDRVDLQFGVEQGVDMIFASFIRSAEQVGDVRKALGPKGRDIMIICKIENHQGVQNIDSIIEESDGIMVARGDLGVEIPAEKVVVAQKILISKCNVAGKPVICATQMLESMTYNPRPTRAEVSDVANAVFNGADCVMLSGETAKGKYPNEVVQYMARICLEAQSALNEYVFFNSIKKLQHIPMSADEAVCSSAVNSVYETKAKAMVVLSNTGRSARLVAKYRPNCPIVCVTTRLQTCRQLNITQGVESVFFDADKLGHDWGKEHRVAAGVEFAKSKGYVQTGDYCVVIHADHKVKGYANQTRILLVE
Cytochrome P450 1A2 (Homo sapiens), sequence (P05177 whole entry, looked up): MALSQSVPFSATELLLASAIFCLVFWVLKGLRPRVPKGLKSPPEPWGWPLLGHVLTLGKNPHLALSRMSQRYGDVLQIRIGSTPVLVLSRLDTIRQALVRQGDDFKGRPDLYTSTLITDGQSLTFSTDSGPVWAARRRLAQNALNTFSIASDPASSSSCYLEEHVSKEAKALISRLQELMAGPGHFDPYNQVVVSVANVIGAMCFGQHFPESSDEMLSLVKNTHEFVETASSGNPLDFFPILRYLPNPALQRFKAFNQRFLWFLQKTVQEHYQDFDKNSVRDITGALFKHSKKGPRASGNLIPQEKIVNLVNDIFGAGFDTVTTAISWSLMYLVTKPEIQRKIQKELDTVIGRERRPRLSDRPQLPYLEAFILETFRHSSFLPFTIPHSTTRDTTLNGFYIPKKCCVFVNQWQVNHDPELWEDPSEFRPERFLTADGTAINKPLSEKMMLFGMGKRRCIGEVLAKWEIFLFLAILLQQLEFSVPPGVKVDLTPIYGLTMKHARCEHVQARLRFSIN
Ubiquitin carboxyl-terminal hydrolase 1 (Homo sapiens), sequence (O94782 whole entry, looked up): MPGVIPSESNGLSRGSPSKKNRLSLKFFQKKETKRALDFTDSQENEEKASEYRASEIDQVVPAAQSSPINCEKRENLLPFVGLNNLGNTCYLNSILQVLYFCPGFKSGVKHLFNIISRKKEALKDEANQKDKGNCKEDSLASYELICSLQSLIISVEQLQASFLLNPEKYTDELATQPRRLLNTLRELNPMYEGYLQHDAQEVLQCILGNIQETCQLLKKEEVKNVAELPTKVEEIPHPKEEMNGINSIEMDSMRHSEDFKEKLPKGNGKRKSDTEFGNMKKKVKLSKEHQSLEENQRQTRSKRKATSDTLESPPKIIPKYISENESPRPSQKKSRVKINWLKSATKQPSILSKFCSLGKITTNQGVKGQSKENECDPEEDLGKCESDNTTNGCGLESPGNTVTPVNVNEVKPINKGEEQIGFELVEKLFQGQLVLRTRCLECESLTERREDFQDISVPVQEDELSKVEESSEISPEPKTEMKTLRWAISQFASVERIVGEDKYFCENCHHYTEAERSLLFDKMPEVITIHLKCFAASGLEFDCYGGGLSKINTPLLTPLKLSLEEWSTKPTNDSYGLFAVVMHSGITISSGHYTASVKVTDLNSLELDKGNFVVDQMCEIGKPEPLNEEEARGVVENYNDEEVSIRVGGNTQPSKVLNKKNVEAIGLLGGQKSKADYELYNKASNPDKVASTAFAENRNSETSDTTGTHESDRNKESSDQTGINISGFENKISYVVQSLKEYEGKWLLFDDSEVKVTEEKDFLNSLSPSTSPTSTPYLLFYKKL
Luciferin 4-monooxygenase (Photinus pyralis), sequence (P08659 whole entry, looked up): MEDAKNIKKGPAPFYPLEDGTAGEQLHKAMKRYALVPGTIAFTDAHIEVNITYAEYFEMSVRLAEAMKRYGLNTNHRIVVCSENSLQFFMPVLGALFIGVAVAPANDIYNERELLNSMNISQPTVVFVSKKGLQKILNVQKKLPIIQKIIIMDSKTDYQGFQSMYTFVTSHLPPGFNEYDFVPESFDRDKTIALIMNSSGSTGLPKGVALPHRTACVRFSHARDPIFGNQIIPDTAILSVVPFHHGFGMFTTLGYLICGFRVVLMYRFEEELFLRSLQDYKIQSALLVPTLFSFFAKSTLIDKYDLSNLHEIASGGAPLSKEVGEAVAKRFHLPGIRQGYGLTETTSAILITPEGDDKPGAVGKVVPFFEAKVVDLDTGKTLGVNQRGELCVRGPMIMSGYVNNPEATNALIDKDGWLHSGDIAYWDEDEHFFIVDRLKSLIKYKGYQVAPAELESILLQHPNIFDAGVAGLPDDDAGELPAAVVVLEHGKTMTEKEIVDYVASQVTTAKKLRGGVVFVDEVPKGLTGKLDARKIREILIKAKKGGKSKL

With `COCCc1ccc(OC[C@H](O)CNC(C)C)cc1`, the activity change, negative = inhibition in assay [1] (at 17.2 µM (top of the series)) was 15.8% (inactive); in assay [1] (at 38 µM (top of the series)), 13.6% (inactive); in assay [2] (at 17.2 µM (top of the series)), 1.88% (inactive); in [2] (at 38 µM (top of the series)), -1.17% (inactive); in assay [12], 1.2% (inactive). Moreover, the activity, negative = inhibition in assay [3] (at 17.2 µM (top of the series)) is -1.97% (inactive); in assay [3] (at 38 µM (top of the series)) it was 13.4% (inactive); in assay [16] (parasite line A), 13.1% (inactive); in assay [16] (parasite line B), 3.39% (inactive). In addition, the Potency in assay [4] was > 46 µM (inactive) and > 20.6 µM (inactive); in [5], > 46 µM (inactive) and > 20.6 µM (inactive). For the same molecule, the Potency entry in assay [6], in assay [7], in assay [8], in assay [14], in [17] and in assay [18] was “inactive” throughout. Besides, in [19], the Potency entry was “inactive”. The result in assay [9], in [10], in [11], in [13] and in assay [15] was inactive. Also, the max response amounted to 10.9% in assay [12] (setting [21]) and 11.2% in assay [12] (setting [22]).
For the molecule `CCN(CC)CC#CCOC(=O)[C@@](O)(c1ccccc1)C1CCCCC1`, the activity change, negative = inhibition in [1] (at 17.2 µM (top of the series)) was 0.766% (inactive); in [1] (at 38 µM (top of the series)) it was -1.31% (inactive); in [12], -3.63% (inactive). Also, the Potency in [20] is 3.98 µM (active) and 1.26 µM (active); in assay [4], > 46 µM (inactive) and > 20.6 µM (inactive); in assay [5] it was > 46 µM (inactive) and > 20.6 µM (inactive). For the same molecule, the activity, negative = inhibition in assay [3] (at 7.69 µM (top of the series) unless noted) was -21.9% [at 38 µM] (inactive). Further, the Potency entry in assay [6], in assay [7], in [8], in assay [14], in assay [17] and in assay [18] was “inactive” each time. In addition, in assay [19], the Potency result is “inactive”. In addition, the outcome in assay [9], in assay [10], in assay [11], in assay [13] and in assay [15] was inactive. Also, the max response in [12] (setting [21]) is -6.72%; in [12] (setting [22]), -11.7%.
